Test results taken from PubChem BioAssay (NCI).
About 79,000 compounds went through this panel and 15% of them were active in at least one assay; those are over-represented in the sample as a whole. No stated cut-off is given here; in the data, active means growth inhibition above about 70%; inactive means the rest.

Experiments:
[1] = NCI Yeast Anticancer Drug Screen. Data for the rad50 strain (AID 155);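 further: 0% = growth of vehicle-only cultures of the same strain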; conditions: S. cerevisiae rad50 strain growth inhibition; at 50.0 µM; hits give high values
Method in brief: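 Growth of the mutant yeast was measured after compound exposure and referenced to vehicle-treated cultures.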

[2] = NCI Yeast Anticancer Drug Screen. Data for the mec2-1 strain (AID 157); conditions: S. cerevisiae mec2-1 strain, at 50.0 µM, hits give high values
Method in brief: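 Test agents were screened against the mec2-1 yeast strain, with defined DNA repair or cell cycle alteration. Growth was scored as inhibition against vehicle-only controls.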

[3] = NCI Yeast Anticancer Drug Screen. Data for the sgs1 mgt1 strain (AID 161);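 further: 0% = growth of cultures given vehicle only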; conditions: S. cerevisiae sgs1 mgt1 strain, at 50.0 µM, hits give high values
Method in brief: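 Read-out: growth inhibition vs vehicle controls. Cells: mutant yeast strain deficient in DNA damage repair.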

[4] = NCI Yeast Anticancer Drug Screen. Data for the cln2 rad14 strain (AID 165);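 further: 0% = growth equal to vehicle treated cultures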; conditions: S. cerevisiae cln2 rad14 strain, at 50.0 µM, hits give high values
Method in brief: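 Growth of compound-exposed yeast (cln2 rad14 genotype) measured and expressed as inhibition relative to vehicle.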

[5] = NCI Yeast Anticancer Drug Screen. Data for the bub3 strain (AID 167); conditions: S. cerevisiae bub3 mutant strain, at 50.0 µM, hits give high values
Method in brief: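 Whole-cell yeast assay. The mutant strain was incubated with compounds, and growth inhibition was determined by comparison with vehicle-treated cells.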

[6] = NCI Yeast Anticancer Drug Screen. Data for the mlh1 rad18 strain (AID 175); conditions: S. cerevisiae mlh1 rad18 strain growth inhibition; at 50.0 µM; hits give high values
Method in brief: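 In this whole-cell yeast screen, a strain with altered DNA damage repair is challenged with compound, and its growth is measured against matched vehicle-treated controls.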

Measured: growth inhibition

CC(C)c1nc2c(c(=O)o1)CCS2
inactive: [1] -5.5% | [2] -5.75% | [3] -7.9% | [4] -8.1% | [5] -1.4% | [6] -11.9%

CS(=O)(=O)OC1CCCCC1OS(C)(=O)=O (stereo unspecified)
inactive: [1] 3.15% | [2] 8.25% | [3] 22.2% | [4] -1.85% | [5] 7.55% | [6] 9.15%

Cc1ccc(-n2nc(C)cc2C)nn1
inactive: [1] -3.55% | [2] 11.2% | [3] -9.75% | [4] -25.7% | [5] 26.6% | [6] -13.8%

CC1=N/C(=C/c2ccc3c(c2)OCO3)C(=O)O1
inactive: [1] 5.05% | [2] 6.1% | [3] 6.05% | [4] -24.9% | [5] -4.6% | [6] 14%

CCOC(=O)C(NC(=O)NC(C(=O)OCC)C(=O)OCC)C(=O)OCC
inactive: [1] -16.7% | [2] -20.6% | [3] -6.55% | [4] -4.05% | [5] -7.7% | [6] -17.6%

CCOC(=O)CNc1nc(Cl)nc(NCC(=O)OCC)n1
inactive: [1] 3.05% | [2] -4.6% | [3] -0.05% | [4] -43.2% | [5] 28.9% | [6] 1.4%

CC(C)(C)OC1COCCO1 (stereo unspecified)
inactive: [1] 12.1% | [2] -5.35% | [3] 8.35% | [4] 1.3% | [5] 8% | [6] 13.8%

CCOC(=O)C1CSC(N)=N1 (stereo unspecified)
inactive: [1] 4.45% | [2] -38.9% | [3] -11.8% | [4] -29.4% | [5] 5.65% | [6] -7.8%

Cc1ccc(S/C=C/Sc2ccc(C)cc2)cc1
inactive: [1] 15.1% | [2] 8.15% | [3] 3.55% | [4] -14.6% | [5] 22.9% | [6] 36%

O=C(O)CSc1n[nH]c(-c2ccccc2O)n1
inactive: [1] -1.1% | [2] 2.5% | [3] 17.8% | [4] 17.5% | [5] 9.6% | [6] 7.25%

O=C(/C=C/c1ccccc1)OCCCl
inactive: [1] -23.4% | [2] -15.1% | [3] -17.9% | [4] -14.1% | [5] -22.4% | [6] -7.35%

CC(=O)N(CCc1ccccc1)C(C)(C#N)c1ccccc1 (stereo unspecified)
inactive: [1] -0.2% | [2] 4% | [3] -30.9% | [4] -22.4% | [5] -12.2% | [6] -29.4%

CN(C(=O)c1ccc(C(=N)N)cc1)c1ccccc1
inactive: [1] -8.3% | [2] -7.3% | [3] -5.1% | [4] -12.8% | [5] -0.05% | [6] -8.95%

CCCCCCCCCCCCCCCOc1cc(OC)ccc1-c1nnc(SC)s1
inactive: [1] -15.2% | [2] -15.6% | [3] -24.1% | [4] -3.05% | [5] -11.5% | [6] -5.7%

Cc1cc(C)c(SSc2c(C)cc(C)cc2C)c(C)c1
inactive: [1] -7.8% | [2] -8.65% | [3] -3.9% | [4] -15.6% | [5] 7.6% | [6] -1.6%

CN(C)C(=S)N(C(=S)N(C)C)c1ccc(Cl)cc1
inactive: [1] -7.9% | [2] -11.8% | [3] -7.15% | [4] -4.1% | [5] 3.1% | [6] -17.8%

Cc1cc(C)c(NC(=O)c2cc(C(=O)O)c(C(=O)Nc3c(C)cc(C)cc3C)cc2C(=O)O)c(C)c1
inactive: [1] 8.7% | [2] 2.5% | [3] -15.6% | [4] -7.1% | [5] 2.5% | [6] -1.55%

CC12CCC(=O)C=C1CCC1C2CCC2(C)C(C(=O)Cn3c(=O)[nH]cc(F)c3=O)CCC12 (stereo unspecified)
inactive: [1] 19.9% | [2] 1.85% | [3] 25.9% | [4] 8.85% | [5] 6.55% | [6] 11%

Nc1nc(SCCc2ccccc2)c2[nH]cnc2n1
inactive: [1] -2.35% | [2] -4.35% | [3] -42.6% | [4] -16.6% | [5] -20.4% | [6] 7%

[B-]([C+]1CCCCC1)N1C=CC=CC1
inactive: [1] 1.2% | [2] 1.4% | [3] 15.7% | [4] -4.75% | [5] 4.95% | [6] -2.1%

O=C1CCCC(=O)c2c(O)ccc(O)c21
inactive: [1] 4.4% | [2] -4.15% | [3] 9.5% | [4] -3.4% | [5] 10.7% | [6] 5.65%
